MCF10A rerep: inducers of DNA re-replication in MCF 10A breast cells | MCF 10A DNA re-replication, Hoechst nuclear intensity, 48 h | Potency, µM (top dose mostly 46.1 µM), most hits filed as activators | 350,000 tested, 2.9% active; also: nearly all actives have a fitted effect of over 50% in size
HT1080 IDH1KD tx: kills HT-1080 cells with IDH1 knockdown; HT-1080 IDH1 knockdown viability, ATP luminescence, 48 h; Potency, µM (titrated, usually from 46.1 µM), most hits filed as cytotoxic; 360,000 tested, 2% active; AID 686971
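Assay cells: HT-1080 with IDH1 knockdown, 750 per well, RPMI/5% FBS. Exposure: 48 h at 37 °C following 2 h pre-incubation. Read: CellTiter-Glo luminescence; fitted concentration-response, curve class assigned.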
SW480 rereplic: inducers of DNA re-replication in SW480 colon cancer cells; 340,000 tested, 1.8% active; SW480 DNA re-replication, Hoechst DNA content imaging, 48 h; Potency, µM (series often up to 46.1 µM), actives largely listed as activators; also: nearly all actives have a fitted effect of over 55% in size
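Quantitative HTS format with DMSO vehicle controls; 48 hr drug incubation at 37 C, then 40 min Hoechst staining and scanning imager measurement at 405 nm excitation.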
KB-3-1 cytotox: kills parental KB-3-1 adenocarcinoma cells; KB-3-1 viability, CellTiter-Glo ATP luminescence, 72 h; Potency, µM (titrated, usually from 46.1 µM), actives largely listed as cytotoxic; 400,000 tested, 1.4% active; also: nearly all actives have a fitted effect of over 60% in size
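Multi-concentration cytotoxicity screen in KB-3-1 cells grown in DMEM lacking phenol red with 10% FBS. After 72 h at 37 °C with compound, ATP-dependent luminescence was recorded.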
HT1080NT lethal: kills 2HG-producing HT-1080-NT fibrosarcoma cells; HT-1080-NT fibrosarcoma viability, CellTiter-Glo ATP luminescence, 48 h; Potency, µM (titrated, usually from 46.1 µM), actives largely listed as cytotoxic; 360,000 tested, 1.6% active; AID 686970;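 also: NT is the 2HG producing partner of a matched IDH1 knockdown line; nearly all actives have a fitted effect of over 55% in size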
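HT-1080-NT fibrosarcoma cells (2HG-overproducing), 750 cells/well in RPMI with 5% FBS, dosed after 2 h and incubated 48 h at 37C. CellTiter-Glo luminescence normalized to DMSO and no-cell wells; concentration-response curves fitted and classed.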
KB-V1 MDR tox: kills drug-selected multidrug resistant KB-V1 cells | KB-V1 MDR cells viability, CellTiter-Glo, 72 h | Potency, µM (titrated, usually from 46.1 µM), hits mostly cytotoxic | 400,000 tested, 3.4% active | AID 1347076; also: nearly all actives have a fitted effect of over 60% in size
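Cytotoxicity toward P-gp-expressing KB-V1 cells was determined as loss of CellTiter-Glo luminescence after 72 h at 37 degrees C. Compounds were tested in quantitative HTS format across a concentration range, with curves fitted to normalized data.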
A number is an active result; – = inactive; ? = inconclusive; · = no result shown; [ ] = dose if it differs, or a comment. This is a sample that favours compounds with a hit; in the whole collection about 8% have one here. Calls follow the shape of the dose curve; as a rule, active = well fitted curve in the direction sought with a large enough effect; inconclusive = small, poorly fitted or top-dose-only effect, or another doubt; inactive = no such curve, though single readings can be large; an effect the other way counts as inactive or inconclusive.

SMILES | MCF10A rerep | HT1080 IDH1KD tx | SW480 rereplic | KB-3-1 cytotox | HT1080NT lethal | KB-V1 MDR tox
CC1CCc2c(sc3[nH]c(=S)n(C)c(=O)c23)C1 (stereo not drawn) | – | – | 10µM | – | – | –
O=S(=O)(c1cccc(F)c1)N1CCN(c2nc(-c3cccs3)nc3ccccc23)CC1 | · | · | · | – | · | –
Nc1nc(=S)c2ncn(C3OC(CO)C(O)C3O)c2[nH]1 (stereo not drawn) | ? | 21µM | – | 5.8µM | 15µM | 1µM
CCN(CC)S(=O)(=O)c1cccc(C(=O)NCc2ccccc2)c1 | – | – | – | – | – | –
CCCc1c(C)c2cc(C)ccc2[nH]c1=O | – | – | – | ? | – | 4.1µM
NS(=O)(=O)c1ccc(NC(=O)COC(=O)c2ccc([N+](=O)[O-])s2)cc1 | – | – | 16.4µM | – | – | –
O=C1c2cccc3cccc(c23)C(=O)C1(O)O | 20.6µM | 18.4µM | ? | – | ? | –
CCOC(=O)C1CCCN(c2ncnc3c2nnn3C)C1 (stereo not drawn) | · | · | · | – | · | –
BrC(/C=C\c1ccccc1)=N/Nc1nc(N2CCOCC2)nc(N2CCOCC2)n1 | 10µM | ? | ? | – | ? | –
COc1cccc(-c2nnc(NC(=O)c3ccc(S(=O)(=O)N4CC(C)OC(C)C4)cc3)o2)c1 (stereo not drawn) | ? | 9.2µM | ? | ? | ? | ?
CCOC(=O)c1ccc(NC(=O)C2CCCN(c3ncnc4onc(-c5ccc(F)cc5)c34)C2)cc1 (stereo not drawn) | · | · | · | – | · | –
CCn1c(CCNC(=O)c2ccc(OC)c(OC)c2)nc2ccccc21 | – | – | – | – | – | 3.66µM
CC(=O)Nc1ccc2ccc3cccc4ccc1c2c34 | 6.51µM | – | 20.6µM | – | – | –
CC(=O)/C(=N\Nc1ccccc1Cl)Sc1cccc2cccnc12 | ? | ? | ? | – | 21µM | ?
O=C(c1ccco1)N1CCN(Cc2nc3ccccc3c(=O)n2-c2ccc(F)cc2)CC1 | – | – | – | – | –[9.24 µM] | ?
CCCCOC(=O)c1cc(=O)[nH]c2ccccc12 | – | – | – | – | – | 5.8µM
Cc1nn(C)c2c1c(-c1ccccc1)cc(=O)n2Cc1ccccc1Cl | · | · | · | – | · | –
COc1ccc(CC(=O)N2CC(=O)Nc3ccc(F)cc3C2c2ccccc2)cc1 (stereo not drawn) | · | · | · | – | · | –
CCOC(=O)c1sc(-c2cccc(C(F)(F)F)c2)nc1O | ? | – | ? | ? | – | –
CCCCCCCCN1C(=O)[C@H](CC(=O)NCCc2ccccc2OC)C[C@@]2(C(=O)OCC)CCCC=C12 | · | ? | · | – | ? | 21µM
COc1cc(CNC(C)(C)CO)cc(Br)c1OCc1ccc(Cl)cc1 | ? | ? | ? | ? | ? | 23µM
C=CCn1c(-c2ccccc2)c[nH]c1=S | – | – | ? | ? | – | ?
COC(=O)[C@@]1(Cc2ccc(F)cc2)[C@H]2c3cc(C(=O)N(C)C)n(Cc4ccccc4)c3C[C@H]2CN1C(=O)c1ccccc1 | ? | – | ? | – | ? | –
CCOc1ccc2c(c1)C(C)=CC(C)(C)N2S(=O)(=O)c1ccc(C)cc1 | – | 1.8µM | 13µM | 2.1µM | 1.3µM | 5.8µM
Cc1noc(C)c1COc1ccccc1C(=O)NC(C)CCc1ccccc1 (stereo not drawn) | – | – | 4.11µM | – | – | –
SMILES | MCF10A rerep | HT1080 IDH1KD tx | SW480 rereplic | KB-3-1 cytotox | HT1080NT lethal | KB-V1 MDR tox
Cc1ccc2c(c1)-c1nc(-c3ccc(Cl)cc3)cc(-c3coc4ccccc4c3=O)c1CO2 | · | · | · | – | · | –
COc1ccc(C(NC(=O)CC(C)C)c2c(O)ccc3ccccc23)cc1 (stereo not drawn) | ? | ? | – | ? | ? | –
O=C(NCc1ccccc1)C(=O)Nc1nc(C23CC4CC(CC(C4)C2)C3)cs1 | ? | – | ? | ? | – | 7.31µM
Cc1cccnc1C(NC(=O)C1CCN(CCOc2ccc(Cl)cc2Cl)CC1)c1ccc(Cl)cc1 (stereo not drawn) | · | – | · | ? | – | ?
O=C(NCCc1ccccc1)c1cccnc1N1CCCCCC1 | 26µM | – | – | – | – | ?
Cc1c(CN(C)C(=O)c2cc(-c3ccccc3)nc3ccc(Br)cc23)cnn1C | · | · | · | – | · | –
Cc1nc2c(C(=O)NCc3ccccc3Cl)cnn2c(C)c1Cc1c(F)cccc1Cl | · | · | · | – | · | –
Cc1cccc(NC(=S)N(CCCN2CCCC2)Cc2cccn2Cc2ccc(Cl)cc2)c1 | ? | ? | – | ? | 13µM | ?
CCOC(=O)c1ccc(N2C(=O)c3[nH]nc(-c4ccc(OC)cc4)c3C2c2ccc(C)cc2)cc1 (stereo not drawn) | · | · | · | ? | · | 18µM

From PubChem
